Screening results from PubChem.
BRCA1 expr act: qHTS Assay to Identify Small Molecule Activators of BRCA1 Expression; 1.1% of 380,000 active; AID 624202, 2012; MCF7-BRCA1-FFLuc reporter, luminescence, 48 h; response scale: scaled: vehicle 0%, 10 µM genistein 100%; Potency, µM (doses to about 46.1 µM), without a hit: top-dose activation, actives largely listed as activators; note: potency is the fitted concentration of half-maximal effect; nearly all actives have a fitted effect of over 80% in size
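Compounds are tested at multiple concentrations on MCF7 BRCA1-luciferase reporter cells seeded at 2000 per well; after 48 h, a single luminescence end-point is taken and curves fitted to the normalized data.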
DRD3 agonist: qHTS of D3 Dopamine Receptor Agonist: qHTS; D3R DiscoveRx beta-arrestin cells, luminescence, 90 min; AID 652048, 2013; D(3) dopamine receptor (Homo sapiens), P35462; max activation, %; 0.58% of 410,000 active; in the data active = max activation above about 30%; note: 0% is about no effect
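Agonist-mode cell screen: cells plated at 1500/well and incubated overnight at 37 °C, then exposed to library compounds for 90 min at 37 °C. Detection reagent was added for 30–60 min at room temperature, and luminescence was read.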
PTHR1 agonist: qHTS for PTHR1 Agonists: Primary Screen; Parathyroid hormone/parathyroid hormone-related peptide receptor (Homo sapiens), Q03431; HEK293 GP2 PTHR1 cells, GloSensor cAMP luminescence, 1 h; Potency, µM (titrated, usually from 115 µM), for the others: top-dose activation, hits mostly activators; 0.075% of 410,000 active; note: potency is the fitted concentration of half-maximal effect; nearly all actives have a fitted effect of over 55% in size
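HEK-293-derived GP2 cells expressing PTHR1 and a GloSensor cAMP reporter, 3,000/well, plated overnight, given luciferin plus IBMX (each 0.5 mM as added) for 1 h at 37 °C, then compound for 1 h at 37 °C. Luminescence was read after 15 min at room temperature.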
D3 antag: qHTS of D3 Dopamine Receptor Antagonist: qHTS; D3R cells, DiscoveRx beta-arrestin luminescence, antagonist mode; stronger effect = lower value; D(3) dopamine receptor (Homo sapiens), P35462; 2.5% of 360,000 active; max response, negative = inhibition, %; in the data active = max response below about -50%; inconclusive = no clear call, values can overlap the other calls; note: % is set by controls: 0 for no effect and ±100 for the full control effect
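Cells expressing the human receptor were seeded at 1500 cells/well, incubated overnight at 37 degrees C in 5% CO2, then exposed to library compounds with dopamine controls for 90 minutes at 37 degrees C before luminescent detection.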
RGS4 inhibitor: Inhibitors of Regulator of G Protein Signaling (RGS) 4: qHTS; Potency, µM (doses to about 114 µM), for the others: top-dose activity change, negative = inhibition, most hits filed as inhibitors; Transcreener GDP fluorescence polarization, RGS4-accelerated GTP hydrolysis; 0.039% of 390,000 active; AID 504845, 2011; note: potency is the fitted concentration of half-maximal effect; % is set by controls: 0 for no effect and ±100 for the full control effect; nearly all actives have a fitted effect of over 75% in size
Target sequence (P49798 whole entry, looked up): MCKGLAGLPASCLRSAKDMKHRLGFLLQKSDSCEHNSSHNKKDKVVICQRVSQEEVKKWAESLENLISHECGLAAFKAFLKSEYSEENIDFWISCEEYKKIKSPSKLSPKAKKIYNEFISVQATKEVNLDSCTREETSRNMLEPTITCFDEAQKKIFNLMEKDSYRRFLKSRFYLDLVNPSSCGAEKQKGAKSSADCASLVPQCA
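MLSMR compounds (23 nl, pin-transferred) preincubated 10 min at room temperature with a 500nM (2x) first reagent, then RGS4 at 900nM (2x) plus Transcreener GDP mix added; fluorescence polarization (620/688 nm) read before and after 90 min at 30 °C.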
B2AR arrestin: qHTS assay of beta-arrestin-biased ligands of beta2-adrenergic receptor | Beta-2 adrenergic receptor (Homo sapiens), P07550 | beta-arrestin recruitment to beta2AR, cell-based reporter | Potency, µM (highest dose often 46.1 µM), inactives show at the top dose activation, most hits filed as activators | 0.02% of 330,000 active;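 note: potency is the fitted concentration of half-maximal effect; 0% = DMSO controls and full agonism = EC100 isoproterenol or metaproterenol; nearly all actives have a fitted effect of over 65% in size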
* hit, by the source's call; i = inactive; u = inconclusive; x = no result shown; [ ] = dose if it differs, or a comment. Most compounds without a hit are left out; they make up all but 3.7% or so of the library. Unless noted, calls come from the whole dose curve; as a rule, active = well fitted curve in the direction sought with a large enough effect; inconclusive = small, poorly fitted or top-dose-only effect, or another doubt; inactive = no such curve, though single readings can be large; an effect the other way counts as inactive or inconclusive.

SMILES	BRCA1 expr act	DRD3 agonist	PTHR1 agonist	D3 antag	RGS4 inhibitor	B2AR arrestin
COc1cc(NC(=O)C2=C(C)Nc3nnnn3C2c2ccc(SC)cc2)c(OC)cc1Cl (stereo unspecified)	-7.5%	-1.0	-27.4%	x	9.7%	x
Clc1ccc(OCCOCCN2CCCCC2)c(Br)c1	1.6%[1.84 µM]	-1.7	i	46.2	22.2%	0.2%
Fc1ccc(N2CCN(Cc3c[nH]c4ccccc34)CC2)cc1	x	x	x	x	x	-0.3%
N#Cc1ccccc1OCc1cn(CC(=O)c2ccc(O)cc2)nn1	43.1%	-12.2	i	-73.4*	u	x
COc1cc(Cl)ccc1OC1(C)CCN(Cc2ccc(-c3ccccn3)cc2)C1 (stereo unspecified)	-8.2%	44.8*	-3.1%	u	x	x
CC(C)(Cc1ccccc1)NC(=O)C(=O)c1cn(CC(=O)N2CCOCC2)c2ccccc12	-10.8%	-9.5	-1.3%	-69.5*	-48.0%	0.0%
CN(Cc1ccccc1)C(=O)COC(=O)c1c[nH]c2ccccc12	10µM*	-1.5	-31.2%	-10.7	x	x
CC1CCC2(CC1)NC(=O)N(CC(=O)N1CC(C)CC(C)C1)C2=O (stereo unspecified)	4.3%	-3.8	i	-2.0	-23.2%	0.2%
O=C(CNC(=S)N(CCCN1CCOCC1)Cc1cccs1)NCc1ccc(Cl)cc1	-16.3%	-1.0	i	-20.6	0.9%	0.6%
OC1(c2ccc(F)cc2)CCN(Cc2nnnn2Cc2cccs2)CC1	5.5%	-3.6	i	-85.8*	3.8%	-0.6%
CCCCC/C=C\C/C=C\C/C=C\CC1OC1CCCC(=O)O (stereo unspecified)	x	x	x	x	37.7µM*	x
Cc1ccc2nc(CS)[nH]c2c1	0.0%	x	x	x	x	x
C/C(=N\NC(=O)c1nnn(-c2nonc2N)c1-c1ccc2c(c1)OCO2)c1cccs1	0.4%	-2.9	i	-18.3	8.4%	0.1%
Cc1c(C(=O)N2CCN(CCc3ccccc3)CC2)oc2ccccc12	-19.5%	-26.2	-9.5%	-86.2*	-10.8%	0.3%
Cc1cccc(/C=N\NC(=O)c2csnn2)c1	41.8%	-14.2	-19.6%	-91.4*	-35.6%	-0.5%
C=CCn1c(N)c(C(=O)Nc2ccc(C)cc2)sc1=S	1.26µM*	-2.0	-49.4%	5.1	-21.9%	-0.5%
CC1CCc2sc(C(=O)NC3CCN(Cc4ccccc4)CC3)cc2C1 (stereo unspecified)	-14.1%	-18.5	-39.9%	-95.3*	-3.9%	-0.1%
Cn1c(=O)c2c(nc(SCCN3CCCCC3)n2Cc2ccc(Cl)cc2)n(C)c1=O	-12.3%	0.8	-18.0%[57.5 µM]	-51.3*	18.0%	-0.3%
Cn1c(C(=O)NCC2CCCO2)cc2oc3ccccc3c21 (stereo unspecified)	3.55µM*	3.2	-12.8%[57.5 µM]	-13.8	2.7%	-1.0%
CC(COc1ccccc1)N1CCC(CO)(CCc2ccccc2)CC1 (stereo unspecified)	-15.6%	1.9	-14.9%	-62.0*	-17.0%	0.0%
O=C(NC(c1ccc(Cl)cc1)c1cnccn1)C1CCN(CCCc2ccccc2)CC1 (stereo unspecified)	8.0%	-17.6	-14.3%	-1.2	x	x
c1ccc2c(c1)OCC(c1nnc3sc(-c4cnccn4)nn13)O2 (stereo unspecified)	1.5%	30.3*	-3.5%[57.5 µM]	20.7	-53.6%	0.1%
O=C(NCc1ccc(F)cc1)C1CCCN1S(=O)(=O)c1cccc2nsnc12 (stereo unspecified)	4.7%	-9.5	i	-0.7	-6.4%	0.1%
